Source: PubChem BioAssay
IMPase cell inh – cell-permeable inhibitors of inositol monophosphatase (IMPase); CHO-M1 cells, IP1 accumulation, HTRF TR-FRET ratio; 120,000 tested, under 10 active; inhibition (IP1 accumulation), % at 46.1 µM; AID 901; P97697; active means well fitted curve in the direction sought with a large enough effect in the signal ratio, not every such curve was filed as active; inconclusive means small, poorly fitted or top-dose-only effect, or a change in a side signal; inactive means no such curve, though single readings can be large or run the other way; the % refers to the signal ratio;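 further: cells stimulated with carbachol in lithium chloride buffer; higher means more IMPase inhibition seen as more IP1 and lower FRET ratio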
Target sequence (P97697 whole entry, looked up): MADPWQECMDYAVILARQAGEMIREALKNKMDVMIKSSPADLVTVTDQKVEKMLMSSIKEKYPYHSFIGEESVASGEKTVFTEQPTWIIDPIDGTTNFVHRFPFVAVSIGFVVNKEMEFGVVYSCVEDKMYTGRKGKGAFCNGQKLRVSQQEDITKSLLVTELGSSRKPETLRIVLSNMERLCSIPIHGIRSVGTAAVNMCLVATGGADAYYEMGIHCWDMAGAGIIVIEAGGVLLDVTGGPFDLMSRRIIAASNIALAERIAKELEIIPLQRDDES
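Seeded CHO-M1 cells were dosed with compound at up to 46 uM, stimulated with carbachol for 30 min, then lysed in IP-One detection reagents. Higher IP1 lowers the TR-FRET signal.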
PNC inhibitor – blocks assembly of the perinucleolar compartment. 140,000 tested, 3.1% active. PC3M PTB-GFP, PNC prevalence imaging, 16 h; hits give low values. activity change (PNC), negative = inhibition, % at 10 µM;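 active means readout at or below -70, meaning at least 70% loss of cells showing the perinucleolar compartment, a nuclear body marking cancer cells; inconclusive means readout between -30 and a set limit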
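PC3M cells stably expressing PTB-GFP, 750–1000 cells/well, treated 16 h at 37 °C with compound (23 nl of library stock), in duplicate. After paraformaldehyde fixation and Hoechst stain, imaged at 20x; PNC prevalence scored by image analysis.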
NPSR antag – antagonists of human neuropeptide S receptor cAMP signaling; Potency, µM (highest dose often 38.3 µM), actives largely listed as inhibitors; AID 1461; CHO-NPSR cells, cAMP TR-FRET, antagonist mode; 220,000 tested, 1% active; Q6W5P4; further: nearly all actives have a fitted effect of over 50% in size
Target sequence (Q6W5P4 whole entry, looked up): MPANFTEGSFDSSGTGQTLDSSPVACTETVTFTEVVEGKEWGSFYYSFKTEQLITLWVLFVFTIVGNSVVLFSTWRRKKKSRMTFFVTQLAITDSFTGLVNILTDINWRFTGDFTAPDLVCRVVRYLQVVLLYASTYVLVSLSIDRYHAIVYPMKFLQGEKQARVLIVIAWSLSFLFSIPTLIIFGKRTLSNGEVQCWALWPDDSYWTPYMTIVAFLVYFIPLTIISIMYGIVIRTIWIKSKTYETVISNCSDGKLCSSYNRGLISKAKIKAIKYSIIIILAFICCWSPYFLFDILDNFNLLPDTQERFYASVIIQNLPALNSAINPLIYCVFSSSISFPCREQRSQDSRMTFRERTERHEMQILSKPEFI
HttQ103 aggreg – inhibitors of mutant huntingtin aggregate formation in PC12 cells; PC12 HttQ103-GFP aggregates, Acumen cytometry, 40 h; Potency, µM (titrated, usually from 46.1 µM), actives largely listed as inhibitors; 220,000 tested, 1.1% active; further: nearly all actives have a fitted effect of over 60% in size
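Compounds (qHTS titration) were added to PC12 cells expressing an ecdysone-driven HTT exon 1 Q103–GFP fusion after induction with 100 nM tebufenozide. Aggregate formation was measured as GFP objects in cell lysates.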
12-hLO inh – 12-hLO (ALOX12) enzyme inhibition. P18054. purified 12-hLO, xylenol orange hydroperoxide absorbance. Potency, µM (top dose mostly 57.1 µM), most hits filed as inhibitors. 150,000 tested, 0.12% active. AID 1452; further: nearly all actives have a fitted effect of over 55% in size
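Hydroperoxide output read as Fe(III)-xylenol orange absorbance, 573-to-405 nm ratio, after 30 min reaction with 40 uM arachidonic acid. Enzyme: 150 nM purified human 12hLO, 15 min compound preincubation; 25 mM Hepes pH 7.0, room temperature.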
HTT cytoprotect – Huntington cell model cytoprotection by ATP luminescence | Potency, µM (series often up to 56.4 µM), actives largely listed as activators | 230,000 tested, 0.14% active | AID 1471 | PC12 HTT-Q103 induced, cytoprotection, ATP luminescence, 40 h; further: nearly all actives have a fitted effect of over 45% in size
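PC12 cells stably carrying ecdysone-inducible Htt exon 1 (Q103)–GFP were induced with 100 nM tebufenozide (final) alongside library compounds in a dose series. Cytoprotection was scored as retained ATP by ATPlite luminescence.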
A number is an active result; - = inactive; ? = inconclusive; . = no result given; ! = not active in a repeat; [ ] = another dose, or the depositor's remark. Shown are actives, neighbours in structure and some others; about 3.3% of the full set was active somewhere. Unless noted, the call rests on the fitted dose curve; in most records, active means well fitted curve in the direction sought with a large enough effect; inconclusive means small, poorly fitted or top-dose-only effect, or another doubt; inactive means no such curve, though single readings can be large; an effect the other way counts as inactive or inconclusive.

SMILES | IMPase cell inh | PNC inhibitor | NPSR antag | HttQ103 aggreg | 12-hLO inh | HTT cytoprotect
COc1ccc(-c2cc(CNC(=O)CCl)on2)cc1 | - | - | - | 17.8µM | - | -
N=c1c2c(-c3ccccc3)c(-c3ccccc3)n(Cc3ccccc3)c2ncn1CCCn1ccnc1 | - | -98 | ? | ? | - | -
Cc1c(CCOC(=O)CC23CC4CC(CC(C4)C2)C3)sc[n+]1Cc1ccccc1 | - | - | - | 11µM | - | -
Cc1nc2cnc(N(C)C)nc2n(CCC#N)c1=O | . | . | . | . | . | -
O=C(O)CN=C1NC2(CCCCC2)Cc2ccccc21 | - | -100 | - | - | - | ?
CCCCCSc1nc2c(c(=O)[nH]c(=O)n2C)n1C(C)C | - | -119 | - | - | - | -[10 µM]
Cc1cccc(Cc2cnc(N3C(=N)SC(C)C3=O)s2)c1 (stereo not drawn) | . | . | - | 22µM | . | -
CCCCCCCC/C=C\C/C=C\C=C\C(O)CCCC(=O)O (stereo not drawn) | . | . | . | . | - | -
CCN(CC)COC(=S)S | . | . | . | . | -[11.4 µM] | -[10 µM]
CCN(CC)c1c([N+](=O)[O-])ncn1C | - | - | - | - | - | -
Cc1ccc(NN2C(=O)C=C(c3ccccc3)C2=O)cc1 | . | . | ? | ? | . | -[10 µM]
CCS(=O)(=O)c1c([N+](=O)[O-])ncn1C | . | - | - | 3.5µM | - | .
CCOC(=O)c1[nH]c2c(c1Cc1ccccc1OC)C(=O)CC(c1ccc(OC)cc1)C2 (stereo not drawn) | - | . | . | . | . | .
CN(C)S(=O)(=O)c1cccc(NC(=O)COC(=O)c2cc(=O)c3ccccc3o2)c1 | . | . | - | -[9.22 µM] | . | -[10 µM]
CC(CN1c2ccccc2Sc2ccccc21)N(C)C (stereo not drawn) | . | - | - | 28µM! | - | -
COC(=O)[C@@]1(Cc2ccc(OC)cc2)[C@@H]2[C@@H](CC(=O)[C@H]2CC(=O)C(=O)N(C)C)CN1C(=O)c1ccccc1 | . | -87.7 | - | ? | - | ?
COc1cc(C(=O)Nc2nc(-c3cc(C)ccc3C)c(C)s2)ccc1OCC(=O)Nc1ccc(F)cc1 | - | - | ? | - | - | -[10 µM]
CC(=O)c1ccc(N2CCN(C(=S)Nc3cc(C)ccc3C)CC2)cc1 | - | -90.2 | - | - | - | -[10 µM]
COc1ccc(-c2nc(NC(=O)CSc3nnc4ccccn34)ns2)cc1 | - | - | - | ? | - | -
CCOc1ccc(C(=O)CCN2CCCCC2)cc1 | - | -127 | - | - | - | -
CCCCCSc1nc2c(c(=O)[nH]c(=O)n2C)n1C | - | - | - | - | - | -
COc1cc(C(=O)NC2CCN(Cc3nnnn3Cc3cccs3)CC2)cc(OC)c1OC | - | - | - | - | - | -[10 µM]
COc1cccc(C(=O)N2CCC(O)(c3cccnc3)CC2)c1 | . | . | - | -[9.22 µM] | . | -[10 µM]
COc1ccc(C(=O)NC(=S)N(Cc2ccccc2)Cc2ccccc2)cc1 | ? | ? | ? | 10µM | ? | -
Cc1ccc(S(=O)(=O)N[C@H]2COC(=O)C/C=C\[C@@H](C)[C@H](NS(=O)(=O)c3ccc(C)cc3)COC(=O)[C@H](C)NC(=O)C/C=C\[C@H]2C)cc1 | . | . | . | . | . | -[10 µM]
SMILES | IMPase cell inh | PNC inhibitor | NPSR antag | HttQ103 aggreg | 12-hLO inh | HTT cytoprotect
c1ccc(Cn2ncc3c2ncn2c(-c4ccncc4)nnc32)cc1 | - | - | - | - | - | -[10 µM]
O=c1c2cc(Br)ccc2nc(-c2cccc(C(F)(F)F)c2)n1O | - | - | - | ? | - | -
O=S(=O)(NCc1cn2ccccc2n1)c1cccs1 | . | . | - | -[9.22 µM] | . | -[10 µM]
COCC(=O)Nc1nc(-c2ccc([N+](=O)[O-])cc2)cs1 | . | . | - | - | . | -
CC(=O)N(C1=C(Cl)C(=O)c2ccccc2C1=O)C1CCCCC1 | . | . | 6.31µM | ? | . | -[10 µM]
COc1cccc(C(=O)Nc2cccc(C(=O)NCC(C)C)c2)c1 | . | ? | - | 3.2µM | - | -[10 µM]
CCCCCCn1c(NCC)nc2c1c(=O)[nH]c(=O)n2C | - | -93 | - | ? | - | -[10 µM]
Cc1ccc(S(C)(=O)=O)cc1S(=O)(=O)Nc1cccc(Cl)c1 | . | -112.4 | - | - | - | -[10 µM]
O=C(O)c1ccc(CNCc2ccccc2F)cc1 | . | . | - | -[9.22 µM] | . | -[10 µM]
Cc1ccc(C(O)(C(=O)NN(C(=O)c2ccccc2)c2ccccc2)c2ccc(C)cc2)cc1 | - | - | - | - | - | -[1.9 µM]
COC1C(O)CC(=O)OC(C)C/C=C/C=C/[C@@H](OC2CCC(N(C)C)C(C)O2)C(C)C[C@@H](CC=O)[C@@H]1O[C@H]1OC(C)[C@H](O[C@@H]2C[C@@](C)(O)C(O)C(C)O2)C(N(C)C)C1O (stereo partly drawn) | . | . | . | . | - | -
O=C(CS(=O)(=O)c1cn(Cc2ccc(F)cc2)c2ccccc12)N1CCCCC1 | - | -100.0 | - | - | - | -[10 µM]
CCOC(=O)c1cc(NC(=O)Nc2ccc(OC)c(OC)c2)c(C)nc1C | - | -102.1 | - | - | - | -
COC(=O)NNC(=O)COc1ccc2ccccc2c1Br | . | -81.6 | - | - | - | -[10 µM]
COCC(=O)O | . | . | . | . | - | ?
CC1CC(C)CN(C(=O)CCc2ccccc2)C1 (stereo not drawn) | . | . | - | - | . | -
O=c1cc(O)n(-c2ccccc2)c(=S)[nH]1 | - | -100 | - | - | - | -[10 µM]
O=C(OCc1cnc(Cl)s1)c1ccccc1Cl | - | - | - | - | - | -
O=C(Nc1ccccc1)N1CC[C@@]2(CCCN(C(=O)c3cnccn3)C2)C1 | . | . | . | . | - | ?
CCOC(=O)c1ccc(NC(=S)NCc2ccco2)cc1 | . | . | - | -[9.22 µM] | . | -[10 µM]
CC(=O)NS(=O)(=O)c1cccnc1Nc1cccc(Cl)c1 | - | - | - | - | - | -
COc1ccc(CC(=O)Nc2cc(C)on2)cc1OC | - | ? | - | - | - | -
CCCn1c2c(c(O)c(C(=O)NCCCN(CC)CC)c1=O)CCCC2 | - | -100.0 | - | - | - | -[10 µM]
O=[N+]([O-])c1c(Cl)cccc1-c1c[nH]cc1Cl | . | . | . | - | . | -
Fc1ccc(NC(=S)NCCc2ccccc2)c(F)c1F | - | - | - | - | 16µM | -
O=C(O)COc1ccc(/C=N/n2c(COc3ccccc3)nc3ccccc3c2=O)cc1 | - | -115 | - | - | - | -[10 µM]
CCSCCOC(=O)C1=C(C)NC2=C(C(=O)CCC2)C1c1coc2ccccc2c1=O (stereo not drawn) | - | ? | - | - | - | -
Nc1ncnc2c1ncn2[C@@H]1O[C@@H](COP(=O)(O)OP(=O)(O)OP(=O)(O)OP(=O)(O)OC[C@@H]2O[C@@H](n3cnc4c(N)ncnc43)[C@@H](O)[C@H]2O)[C@H](O)[C@@H]1O | - | . | . | . | - | -[1.9 µM]
CCN1C=C(Cc2ccc(F)cc2)C2=C(C1)C(c1ccc(F)cc1)C(C#N)=C(N)O2 (stereo not drawn) | - | - | 10µM | - | - | -
